This is a sample that favours compounds with a hit; in the whole collection about 9.9% have one here.
ALDH1A1 inh: qHTS Assay for Inhibitors of Aldehyde Dehydrogenase 1 (ALDH1A1); Aldehyde dehydrogenase 1A1 (Homo sapiens), P00352; 220,000 tested, 7.3% active; Purified ALDH1A1, NADH fluorescence, propionaldehyde substrate; Potency, µM (top dose mostly 75.3 µM), for the others: at the top dose activity, negative = inhibition, usual class: inhibitors; AID 1030, 2008; active = well fitted inhibition curve with a large enough effect, not every such curve was filed as active; inconclusive = small, poorly fitted or top-dose-only effect, or another doubt; inactive = no such curve, though single readings can be large or run the other way;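 note: plate controls were no enzyme wells and a reference inhibitor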
KDM4E inh: qHTS Assay for Inhibitors of Human Jumonji Domain Containing 2E (JMJD2E). Lysine-specific demethylase 4E (Homo sapiens), B2RXH2. JMJD2E catalytic domain, FDH-coupled NADH fluorescence (FDH is formaldehyde dehydrogenase). Potency, µM (top dose mostly 57.1 µM), without a hit: at the top dose activity change, negative = inhibition, actives largely listed as inhibitors. 230,000 tested, 1.6% active. AID 2147, 2009; active = well fitted inhibition curve with a large enough effect, not every such curve was filed as active; inconclusive = small, poorly fitted or top-dose-only effect, or another doubt; inactive = no such curve, though single readings can be large or run the other way;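 note: 0% = wells with enzyme and -100% = buffer wells without enzyme; nearly all actives have a fitted effect of over 50% in size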
HPGD inh: qHTS Assay for Inhibitors of HPGD (15-Hydroxyprostaglandin Dehydrogenase). Potency, µM, for the others: at the top dose activity change, negative = inhibition, actives largely listed as inhibitors. purified HPGD, NADH fluorescence kinetic, PGE2 substrate. AID 894, 2007. 150,000 tested, 4.3% active; active = well fitted inhibition curve with a large enough effect, not every such curve was filed as active; inconclusive = small, poorly fitted or top-dose-only effect, or another doubt; inactive = no such curve, though single readings can be large or run the other way
Target sequence (P15428 whole entry, looked up): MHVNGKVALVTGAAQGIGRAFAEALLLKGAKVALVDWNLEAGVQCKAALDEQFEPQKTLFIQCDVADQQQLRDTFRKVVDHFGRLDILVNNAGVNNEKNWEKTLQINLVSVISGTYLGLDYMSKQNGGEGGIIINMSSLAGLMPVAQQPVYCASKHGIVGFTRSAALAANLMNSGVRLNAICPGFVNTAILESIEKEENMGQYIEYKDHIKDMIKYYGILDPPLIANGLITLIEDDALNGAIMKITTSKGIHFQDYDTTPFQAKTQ
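NADH formation kinetics: reaction with 30 uM PGE2 and 1 mM NAD+ (final), 20 nM enzyme, Tris-HCl pH 8 with Tween 20, after 15 min compound preincubation at room temperature. Fluorescence change, last versus first of five reads.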
Tau FP inhib: qHTS for Inhibitors of Tau Fibril Formation, Fluorescence Polarization; AID 1468, 2008; 280,000 tested, 0.39% active; K18 P301L tau heparin fibrillization, Alexa594 FP, 6 h; Potency, µM (highest dose often 57.7 µM), inactives show at the highest dose activity, negative = inhibition, most hits filed as inhibitors; note: nearly all actives have a fitted effect of over 55% in size
Target sequence (P10636 561-689 P618L limits assumed): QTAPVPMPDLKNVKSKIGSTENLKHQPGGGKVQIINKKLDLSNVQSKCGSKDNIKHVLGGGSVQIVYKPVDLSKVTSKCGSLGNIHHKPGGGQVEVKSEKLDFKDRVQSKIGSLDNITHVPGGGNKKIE
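Compound effects on tau fibrillization are measured by Alexa 594 fluorescence polarization (ex 555, em 632 nm). K18 P301L tau is used at 15 uM with 0.24 uM labeled tracer, and 20 uM heparin induces aggregation over 6 hr at 37 C.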
Tau fluor cs: Counterscreen qHTS for Inhibitors of Tau Fibril Formation, Fluorescence Polarization. tau K18 P301L Alexa594 fluorescence, heparin fibrillization. Potency, µM (doses to about 57.7 µM), for the others: top-dose activity change, negative = decrease. 280,000 tested, 0.93% active. AID 1463, 2008; note: nearly all actives have a fitted effect of over 55% in size
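Human K18 P301L tau (15 uM unlabeled plus 0.24 uM Alexa 594-labeled, final) in 100 mM sodium acetate pH 7 was mixed with compound and 20 uM heparin and incubated 6 hr at 37 C.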
Tau fibril ThT: qHTS for Inhibitors of Tau Fibril Formation, Thioflavin T Binding; AID 1460, 2008; recombinant tau K18 P301L (four-repeat tau fragment), heparin-induced fibrillization, ThT fluorescence; Potency, µM (doses to about 57.4 µM), inactives show at the highest dose activity, negative = inhibition, most hits filed as inhibitors; 270,000 tested, 2.1% active; Microtubule-associated protein tau (Homo sapiens), P10636; note: nearly all actives have a fitted effect of over 55% in size
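K18 P301L tau (15 uM + 0.24 uM Alexa 594-tagged), heparin 20 uM, NaOAc pH 7, 6 h 37 C; ThT 30 uM, 1 h RT, ex 450/em 510 nm.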
* = called active by the depositor; ? = inconclusive; / = no result shown; [ ] = remark or other dose. Unless noted, calls come from the whole dose curve; as a rule, active = well fitted curve in the direction sought with a large enough effect; inconclusive = small, poorly fitted or top-dose-only effect, or another doubt; inactive = no such curve, though single readings can be large; an effect the other way counts as inactive or inconclusive. Unless noted, % is set by controls: 0 for no effect and ±100 for the full control effect; potency is the fitted concentration of half-maximal effect.

SMILES	ALDH1A1 inh	KDM4E inh	HPGD inh	Tau FP inhib	Tau fluor cs	Tau fibril ThT
CCOC(=O)C1CCN(c2nc3c(S(=O)(=O)c4ccccc4)nnn3c3ccc(Cl)cc23)CC1	/	/	/	-4%	-20%	-2%
CCOc1ccc(Nc2nnc(-n3nc(C)cc3C)c3ccccc23)cc1	/	/	/	8%	?	?
Cc1ccc(CN2CCN(/N=C/C(Br)=C\c3ccccc3)CC2)cc1	/	-18%	/	-6%	-26%	?
CN(C)CCN(c1ccccn1)c1ccccn1	8%[13.5 µM]	/	-4%	/	/	/
Cc1cc(C)n2nc(SCCOc3ccccc3)nc2n1	1%	-1%	/	-9%	-5%	-4%
CC(C)c1nc2sc3c(=O)[nH]c(=S)[nH]c3c2c2c1CCCC2	/	2%	/	7%	2%	-6%
Cc1cc(C)c2c(N)c(C(=O)NC3CCCC3)sc2n1	?	?	/	4%	-7%	-15%
CC(C)(C)c1ccc(-c2nnc(SCC(=O)c3ccc4c(c3)OCCO4)o2)cc1	?	3%	-17%	-13%	-19%	?
CC1=C(C(=O)O)N2C(=O)C(NC(=O)C(N)c3ccc(O)cc3)C2SC1 (stereo unspecified)	-7%	-14%	-17%	?	?	28µM*
S=c1[nH]nc(COc2ccc3ccccc3c2)o1	3.5µM*	-9%	-20%	2%	-6%	-10%
O=C1c2cccnc2C(Nc2ccc(Br)cc2)N1Cc1cccs1 (stereo unspecified)	6.3µM*	?	/	6%	-17%	1%
COc1cccc(C(=O)OCC(=O)Nc2cc(C)c(C)cc2[N+](=O)[O-])c1	?	4%	-5%	-14%	-20%	-18%
CCOc1ccc(OCCSc2nc3ccccc3[nH]2)cc1	-6%	-4%	25µM*	?	?	?
O=C(NC1CC2CCCC(C1)N2S(=O)(=O)c1ccccc1)C1CCCCC1 (stereo unspecified)	28µM*	2%	-11%	6%	-3%	-4%
COC(=O)c1ccc(-c2nc(O)c(C)s2)cc1	20µM*	?	/	?	-6%	13µM*
O=C(NC(=S)NNC(=O)c1cnccn1)c1ccc(Cl)cc1	/	?	/	-5%	?	/
CCOC(=O)N1CCN(Cc2ccc(O)c3ncccc23)CC1	25µM*	13µM*	/	4%	-23%	?
O=C1Nc2ccccc2/C1=N\c1sc2c(c1C(=O)Nc1ccccc1)CCCC2	25µM*	?	-9%	-9%	?	?
COc1ccc(C2CC(c3c(O)cc(C)oc3=O)=NCCS2)c(OC)c1 (stereo unspecified)	?	-29%	16µM*	?	-20%	?
Cc1ccc2oc(C(=O)Nc3ccc(S(=O)(=O)N4CCCCC4C)cc3)cc(=O)c2c1 (stereo unspecified)	/	/	/	?	-14%	2%
COc1ccc(-c2nc3n(c2C)CCC3)cc1	/	3%	/	1%	2%	-1%
COCCN1C(=O)/C(=C/c2ccc(Oc3ccc([N+](=O)[O-])cn3)c(OC)c2)SC1=Nc1ccccc1	0.4µM*	3%	-15%	1%	-7%	-12%
OC(COCC(F)(F)C(F)(F)C(F)(F)C(F)F)Cn1c2ccc(Cl)cc2c2cc(Cl)ccc21 (stereo unspecified)	8%	-14%	-9%	10µM*	?	5%
C/C(Cl)=C\Cn1c(O)c(N=NC(N)=S)c2cc(Br)ccc21	0.45µM*	32%	/	?	?	?
Cc1cc(N2CCCCC2)nc2ccc(NC(=O)c3ccc(F)cc3)cc12	/	/	/	?	16µM*[quencher]	?
SMILES	ALDH1A1 inh	KDM4E inh	HPGD inh	Tau FP inhib	Tau fluor cs	Tau fibril ThT
CCOc1cc(C2CC(=O)Nc3c2c(=O)nc(SCc2cccc(Cl)c2)n3C)ccc1O (stereo unspecified)	/	/	/	1%	-4%	-6%
Cc1noc(C)c1COC(=O)Cc1ccc(Cl)cc1	17%	7%	-10%	1%	-7%	-9%
CCOC(=O)c1sc(NC(=O)CCN2CCC(C)CC2)c(C(=O)OCC)c1C	2.5µM*	5%	/	-2%	6%	1%
CCOC(=O)c1ccc(N=c2sc(C(=O)OC)cc(=O)n2CCCN2CCOCC2)cc1	-1%	-10%	-18%	-5%	-13%	?
Nc1cc2nc[nH]c2cc1N	?	?	/	?	?	22µM*
CC(C)=CCCC(C)NC(=O)NC1CCCCC1 (stereo unspecified)	0%	-3%	35µM*	-3%	-8%	-10%
Cc1[nH]n(-c2cccc3ccccc23)c(=O)c1/C=N/c1sc2c(c1C#N)CCC2	5µM*	?	?	-7%	-24%	?
